{"source": "PubChem BioAssay (NCI)", "note": "This is part of a sample that, as a whole, favours compounds with a hit. Of some 79,000 tested, about 15% had one in any assay. Unmarked numbers belong to inactive results. Active and inactive are the calls of the source. Cut-off read from the data, not from the text of the source: active = growth inhibition above about 70%; inactive = the rest.", "data": [{"assay": "NCI Yeast Anticancer Drug Screen. Data for the mlh1 rad18 strain (AID 175)", "conditions": "S. cerevisiae mlh1 rad18 strain growth inhibition; at 50.0 µM; stronger effect = higher value", "how_it_was_run": "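Growth inhibition of the yeast strain was measured after compound exposure and expressed relative to vehicle-treated controls. The strain carries defined defects in DNA damage repair.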", "values": [{"compound": "COc1ccc(C(=O)N/N=C/c2ccccc2OC)cc1", "growth inhibition": "32%"}, {"compound": "O=C1OC(=O)c2c(Br)c(Br)c(Br)c(Br)c21", "growth inhibition": "2.7%"}, {"compound": "CCOc1cc2c(cc1O)CC[C@@H]1[C@@H]2CC[C@]2(C)C(OS(=O)OC3CC[C@@H]4[C@H]5CCc6cc(O)c(OCC)cc6[C@@H]5CC[C@@]34C)CC[C@@H]12", "note": "(stereo not given in full)", "growth inhibition": "-15.5%"}, {"compound": "Cc1c(S)cnc2ccccc12", "growth inhibition": "2.85%"}, {"compound": "CCCCc1c(O)nc(NCCCC(N)C(=O)O)[nH]c1=O", "note": "(stereo not given)", "growth inhibition": "-17.8%"}, {"compound": "CCCC[n+]1cccc(C(=O)c2ccccc2)c1", "growth inhibition": "8.85%"}, {"compound": "O=C1OC(c2ccc([N+](=O)[O-])cc2)=N/C1=C\\c1cc(Br)ccc1O", "growth inhibition": "35%"}, {"compound": "O=C1C(Cl)N(c2ccccc2[N+](=O)[O-])C1c1c[nH]c2ccccc12", "note": "(stereo not given)", "growth inhibition": "-31.7%"}, {"compound": "CCOC(=S)SC(=S)SC(=S)OCC", "growth inhibition": "-22.2%"}, {"compound": "CCCCCCCCCSc1nc2ccc(N=Cc3ccccc3O)cc2s1", "growth inhibition": "-40.6%"}, {"compound": "CC(C)NP(=O)(OC1CC(C)(C)N(O)C(C)(C)C1)OC1CC(C)(C)N(O)C(C)(C)C1", "growth inhibition": "5.65%"}, {"compound": "OCC1OC(n2cnc3c(NCc4ccccc4)ncnc32)C(O)C1O", "note": "(stereo not given)", "growth inhibition": "0.55%"}, {"compound": "O/N=C1\\CC2CC1C1CC3(CC3)C21", "note": "(stereo not given)", "growth inhibition": "20.6%"}, {"compound": "CCOC(=O)c1[nH]n(-c2ccccc2)c(=O)c1C=NC(=S)c1cccnc1", "growth inhibition": "-16.5%"}, {"compound": "N=c1c(C(=O)O)cccn1O", "growth inhibition": "4.9%"}, {"compound": "COc1cc2c3c(c1)CCCN3CCC2", "growth inhibition": "-17.6%"}, {"compound": "CC(C)C12Cc3c(ccc4ccccc34)OC1(C)Oc1ccc3ccccc3c1C2", "note": "(stereo not given)", "growth inhibition": "7.05%"}, {"compound": "CSc1nnc(CF)c(=O)[nH]1", "growth inhibition": "-14.4%"}, {"compound": "O=C1NC(=O)C2C3CCC(C3)C12", "note": "(stereo not given)", "growth inhibition": "0.4%"}, {"compound": "C=Nc1ccc(C)cc1", "growth inhibition": "-18.4%"}, {"compound": "COc1ccc(C(=O)N/N=C/c2cccc(OC)c2OC)cc1", "growth inhibition": "-41.8%"}, {"compound": "O=c1nc2c(c(-c3ccc(Br)cc3)[nH]1)COC/C2=C\\c1ccc(Br)cc1", "growth inhibition": "31.3%"}, {"compound": "COC(=O)c1cc2ccccc2c2c3c(ccc12)OCO3", "growth inhibition": "-14.3%"}, {"compound": "CCC(C)(CC(=O)O)CC(=O)O", "growth inhibition": "5.3%"}, {"compound": "Cc1cc(SCC(=O)c2ccccc2)nc2ccccc12", "growth inhibition": "-2.7%"}, {"compound": "N#Cc1c(=O)[nH]c(=O)n2c1[nH]c1ccccc12", "growth inhibition": "8.15%"}, {"compound": "O=C1OC(=O)c2ccc([N+](=O)[O-])c3c(C(=O)O)ccc1c23", "growth inhibition": "2.85%"}, {"compound": "CCc1cccc(C)c1N1C(=O)C(=O)C(c2nc3ccccc3o2)C(=O)C1=O", "growth inhibition": "34.5%"}, {"compound": "CCCCCCCCCCCCCCCC(=O)OCC(=O)O", "growth inhibition": "1.3%"}, {"compound": "O=C(O)CNC1CCCC1", "growth inhibition": "-15.1%"}, {"compound": "Clc1ccc(-c2nnc3c4ccccc4ccn23)cc1", "growth inhibition": "1%"}, {"compound": "COC(=O)c1ccc2cc1Nc1c(C#N)cnc(=S)n1-2", "growth inhibition": "18.1%"}, {"compound": "COC(=O)C(CC(=O)c1ccc2ccccc2c1)OC", "note": "(stereo not given)", "growth inhibition": "-9.55%"}, {"compound": "CCN(CC)CCCNC(Cc1ccccc1)c1ccc(OC)cc1", "note": "(stereo not given)", "growth inhibition": "-19.8%"}, {"compound": "O=C(O)C(O)c1cccc([N+](=O)[O-])c1", "note": "(stereo not given)", "growth inhibition": "-12.9%"}, {"compound": "CCCCc1ccc(Nc2nc(OC)c3ncn(C4CC(O)C(CO)O4)c3n2)cc1", "note": "(stereo not given)", "growth inhibition": "86.8% (active)"}, {"compound": "Cc1cccc(C2=N/C(=C\\c3ccccc3)C(=O)O2)c1", "growth inhibition": "5.35%"}, {"compound": "Fc1c(F)c(F)c(Nc2c(F)c(F)c3c(F)c(F)c(F)c(F)c3c2F)c(F)c1F", "growth inhibition": "0.95%"}, {"compound": "CCCCCc1c(C)[nH]n(C(N)=NCCSCc2nc[nH]c2C)c1=O", "growth inhibition": "25.2%"}, {"compound": "CN(N)c1nc2c(N)ncnc2n1C1OC(CO)C(O)C1O", "note": "(stereo not given)", "growth inhibition": "48.3%"}]}]}
